According to PubChem BioAssay (NCATS):

Assay: Cell Proliferation Assay against the TMD8 Cell Line (AID 651645);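 note: cells exposed to compound for 48 h before reading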
Details: TMD8 DLBCL cell line proliferation/viability; at 46.1 µM (top of the series)
Text: One class of targeted therapeutics showing early clinical success in killing of ABC DLBCL lines are small molecule inhibitors of the Bruton tyrosine kinase (BTK) 11.
Prior to any combination assays, using an NCATS developed oncology compound library called the Mechanism of Interrogation Plate (MIPE), two well studied ABC DLBCL lines (TMD8 and HBL1) were screened using a cell viability assay (CellTiterGlo) and a 12-point titration series for each single agent. These initial experiments offered insight into the concentration range that offered the best coverage of activity and non-activity to assure relevant data is generated. In addition to the viability signature associated with this library, we examined the apoptotic response of each agent versus the TMD8 line as judged by caspase 3/7 activation. Activity was assayed at both 8 and 16 hour time-points to gain an appreciation of which agents induced an apoptotic response in a reasonable timeframe from a therapeutic exposure perspective. MIPE was also assayed for single agent viability in a human mesenchymal stem cell (hMSC) line as a surrogate of each library member's potential therapeutic index.
A total of 500 log growing TMD8 cells are seeded per well in 5 uL of a RPMI with glutamine (or Glutamax), without phenol red plus 5% FBS and 1X Pen/Strep into 1536 -solid white high base tissue culture treated Greiner One Bio Plates (789173-F) using a multidrop combi dispenser and a small sterile cassette. Compounds and controls totaling 23nL per well (negative control DMSO and positive control 9.2 uM Bortezomib-final) are immediately added to the plates using a 1536 head pin tool from Kalypsys. The plates are then covered with stainless steel gasket lids from Kalypsys and incubated for 48 hours at 37C under 95% relative humidity with 5% CO2. After 48 hours, the plates are removed and allowed to reach room temperature before 3 uL of Cell Titer Glo reagent (Promega) is added using an Aurora Flying Reagent Dispenser Bioraptor. The plates are then spun at 1000 rpms to remove bubbles and incubated for 15 minutes at room temperature before read on a ViewLux using a luminescent filter with a 10 second exposure. The relative luciferase units are used to calculated percent activity using DMSO as 100% and Bortezomib as 0%.

| SMILES | viability (% of control) |
| --- | --- |
| Cc1ccc(C(=O)N(CCCN)[C@@H](c2nc3cc(Cl)ccc3c(=O)n2Cc2ccccc2)C(C)C)cc1 | 0.587% |
| CNC(=O)c1cc(COc2nnc(Nc3ccc(Cl)cc3)c3ccoc23)ccn1 | 39.7% |
| CN(C)CCN(C)C(=O)c1ccc(NC(=O)Nc2ccc(-c3nc(N4CCOCC4)c4ccn(CC(F)(F)F)c4n3)cc2)cc1 | 0.807% |
| COc1nc(C)cnc1NS(=O)(=O)c1cccnc1-c1ccc(-c2nnco2)cc1 | 116% |
| O=C(Nc1ccc(OC(F)(F)F)cc1)c1sccc1NCc1ccnc2ccccc12 | 9.29% |
| COc1cc2c(cc1OC)CC(=O)N(CCCN(C)C[C@H]1Cc3cc(OC)c(OC)cc31)CC2 | 108% |
| Cc1ccc(NC(=O)c2ccc(CN3CCN(C)CC3)cc2)cc1Nc1nc(-c2cccnc2)cs1 | 8.7% |
| O=C(O)Cc1cccc(OCCCN(Cc2cccc(C(F)(F)F)c2Cl)CC(c2ccccc2)c2ccccc2)c1 | 8.71% |
| CCC=CC[C@H]1C(=O)CC[C@@H]1CC(=O)OC | 114% |
| O=C(O)c1ccc(O)c2ncc(N3CCOCC3)cc12 | 77.1% |
| OCCn1cc(-c2ccc3c(c2)CCC3=NO)c(-c2ccncc2)n1 | 80.7% |
| COC(=O)Nc1ccc(-c2nc(N3CCOCC3)c3cnn(C4CCN(C(=O)OC)CC4)c3n2)cc1 | 32.2% |
| CCCCOCCOc1nc(-c2ccc(C(=O)O)c(F)c2)sc1C | 98.4% |
| CN(C)CCCNC(=O)c1ccc(-c2cc(O)c3ncccc3c2)cc1 | 2.8% |
| CCNC(=O)c1noc(-c2cc(C(C)C)c(O)cc2O)c1-c1ccc(CN2CCOCC2)cc1 | 7.59% |
| Cc1c(C(=O)Nc2ccc(N3C[C@@H](C)O[C@@H](C)C3)nc2)cccc1-c1ccc(OC(F)(F)F)cc1 | 48.4% |
| COc1c(C)cnc(Cn2cnc3c(Cl)nc(N)nc32)c1C | 13.8% |
| NC(=O)c1ccc(N(C(N)=O)c2c(F)cccc2F)nc1-c1ccc(F)cc1F | 81.2% |
| CCCCc1ccc(NS(=O)(=O)c2ccc(C)c(C(=O)N3CCN(c4cccc(C)c4C)CC3)c2)cc1 | 9.89% |
| O=C(Nc1cccc(Cl)c1)Nc1ncc(CCNc2ncnc3ccsc23)s1 | 1.73% |

| SMILES | viability (% of control) |
| --- | --- |
| CC(=O)Nc1cccc(-n2c(=O)n(C3CC3)c(=O)c3c(Nc4ccc(I)cc4F)n(C)c(=O)c(C)c32)c1 | 0.993% |
| Cc1cc2c(cc1C1(c3ccc(C(=O)O)cn3)CC1)C(C)(C)CCC2(C)C | 79.3% |
| CC(O)=C(C#N)C(=O)Nc1ccc(C(F)(F)F)cc1 | 43.6% |
| O=C1C(CCC(O)c2ccc(F)cc2)C(c2ccc(O)cc2)N1c1ccc(F)cc1 (stereo not given) | 87.2% |
| COc1ccc2c(c1)CC[C@H]1[C@@H]2CC[C@]2(C)[C@@H](NCCCCCCN3C(=O)C=CC3=O)CC[C@H]12 | 15.9% |
| Nc1ccc(-c2ccc3ncc4ccc(=O)n(-c5cccc(C(F)(F)F)c5)c4c3c2)cn1 | 9.02% |
| Cn1cc(-c2ccc3nnc(Sc4ccc5ncccc5c4)n3n2)cn1 | 74.4% |
| CCCCn1c(=O)n(Cc2ccccc2F)c(=O)c2[nH]c(Cc3ccc(NC(C)=O)cc3)nc21 | 5.19% |
| CNC(=O)c1cc(Oc2ccc(NC(=O)Nc3ccc(Cl)c(C(F)(F)F)c3)c(F)c2)ccn1 | 3.02% |
| CC(C)C[C@H](NC(=O)c1cc2ccccc2s1)C(=O)N1CCN(C(=O)[C@H](CO)NS(=O)(=O)c2ccc(Cl)cc2Cl)CC1 | -0.483% |
| CN1C(=O)C(Cc2c[nH]c3ccccc23)NC1=S (stereo not given) | 80.6% |
| CC(C)(C)c1[nH]cnc1C=c1[nH]c(=O)c(=Cc2ccccc2)[nH]c1=O | 1.63% |
| CCN(CC)CCCCNc1nc2cc(Cl)c(Cl)cc2nc1-c1ccc(-c2cccs2)s1 | 1.61% |
| Cc1csc(-c2nnc(Nc3ccc(Oc4ncccc4-c4ccnc(N)n4)cc3)c3ccccc23)c1 | 4.09% |
| COc1ccc(CCN(C)CCCOc2ccc(S(=O)(=O)c3[nH]c4ccccc4c3C(C)C)cc2)cc1OC | 4.97% |
| COc1cccc(OC)c1-c1cc(C(=O)NC2(C(=O)O)C3CC4CC(C3)CC2C4)nn1-c1ccnc2cc(Cl)ccc12 (stereo not given) | 69% |
| CC(=O)NCCC(=O)N[C@@H](CCC(N)=O)C(=O)N[C@@H](CO)C(=O)N[C@@H](CCC(N)=O)C(=O)N[C@@H](CCC(N)=O)C(=O)N[C@H](C(=O)N[C@@H](Cc1ccccc1)C(=O)N[C@]1(C)CCCCCCC=CCCC[C@@](C)(C(=O)N[C@@H](CCC(N)=O)C(=O)N[C@@H](CC(N)=O)C(N)=O)NC(=O)[C@H](CC(C)C)NC(=O)[C@H](CC(C)C)NC(=O)[C@@H](CCCNC(=N)N)NC(=O)[C@H](Cc2c[nH]c3ccccc23)NC(=O)[C@H](CC(C)C)NC(=O)[C@H](CC(N)=O)NC1=O)[C@H](C)O | 22.4% |
| CC1=C[C@@H]2[C@@H]([C@@H](O)C[C@@]3(C)[C@H]2C[C@@H](C)[C@]3(O)C(=O)CO)[C@@]2(C)Cc3cnn(-c4ccccc4)c3C=C12 | 0.486% |
| CCCCCCCCCCCCCC(=O)N[C@H](CO)[C@H](O)c1ccc([N+](=O)[O-])cc1 | 4.37% |
| Cc1cccc(Nc2nc(N[C@@H]3CCCC[C@H]3N)ncc2C(N)=O)c1 | 2.81% |
